# Measured values from article PMC4336329 (PLoS ONE, 2015).
# The campaign covered roughly 310,000 compounds. About 14,000 (4.5%) showed an effect of 50% or more. The effect is printed as a negative number. The entries come from a sample that favours strong results as a whole.
# Target: human ether-à-go-go-related gene (hERG) potassium channel (human, UniProt Q12809)
# Experiment: primary screen, population patch clamp on CHO cells stably expressing hERG; higher = less effect of the substance
# 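Also: peak tail current of the secondary pulse compared with the same well before compound.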
# Sequence of human ether-à-go-go-related gene (hERG) potassium channel (Q12809 whole entry, looked up): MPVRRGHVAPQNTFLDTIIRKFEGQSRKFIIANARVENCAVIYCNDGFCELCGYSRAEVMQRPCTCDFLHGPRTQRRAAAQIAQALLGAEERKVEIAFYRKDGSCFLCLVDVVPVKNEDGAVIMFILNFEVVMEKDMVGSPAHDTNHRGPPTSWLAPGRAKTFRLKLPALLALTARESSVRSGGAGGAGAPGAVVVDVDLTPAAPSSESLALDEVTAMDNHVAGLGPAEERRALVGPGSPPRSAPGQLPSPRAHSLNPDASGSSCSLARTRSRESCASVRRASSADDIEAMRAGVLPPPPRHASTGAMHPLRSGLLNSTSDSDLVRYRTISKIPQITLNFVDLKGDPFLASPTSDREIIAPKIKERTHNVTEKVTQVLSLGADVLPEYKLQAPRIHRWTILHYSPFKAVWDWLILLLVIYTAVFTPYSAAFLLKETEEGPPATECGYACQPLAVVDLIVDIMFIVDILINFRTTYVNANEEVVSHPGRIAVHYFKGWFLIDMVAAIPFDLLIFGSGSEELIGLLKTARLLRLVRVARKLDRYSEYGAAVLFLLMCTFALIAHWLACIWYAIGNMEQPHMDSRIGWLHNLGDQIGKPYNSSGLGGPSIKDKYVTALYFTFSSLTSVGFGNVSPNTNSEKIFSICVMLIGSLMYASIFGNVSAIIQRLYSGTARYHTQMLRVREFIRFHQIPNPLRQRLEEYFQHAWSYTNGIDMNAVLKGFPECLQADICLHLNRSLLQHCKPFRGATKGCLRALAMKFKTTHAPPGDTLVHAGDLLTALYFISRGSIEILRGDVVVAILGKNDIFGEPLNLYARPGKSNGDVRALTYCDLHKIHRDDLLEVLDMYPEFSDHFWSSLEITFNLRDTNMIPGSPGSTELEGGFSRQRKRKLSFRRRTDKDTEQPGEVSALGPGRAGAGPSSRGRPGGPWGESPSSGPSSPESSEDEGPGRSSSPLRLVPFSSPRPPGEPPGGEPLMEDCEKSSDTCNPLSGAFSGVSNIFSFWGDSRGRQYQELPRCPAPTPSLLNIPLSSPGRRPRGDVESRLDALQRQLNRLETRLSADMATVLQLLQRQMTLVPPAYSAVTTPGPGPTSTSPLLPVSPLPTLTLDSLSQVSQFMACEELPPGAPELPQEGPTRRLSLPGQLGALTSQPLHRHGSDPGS
row,Structure (SMILES),"hERG current change (%, negative = inhibition) at 10uM"
1,C=CCNC(=O)c1ccccc1NC(=O)C1COc2ccccc2O1 (stereo not drawn),4.92%
2,CC1CCCN(CCCNC(=O)c2ccc(CS(=O)(=O)Cc3cccc(Cl)c3)o2)C1 (stereo not drawn),-40.7%
3,COc1ccc(C(CNC(=O)c2ccc(OCc3ccccc3)cc2)N2CCOCC2)cc1 (stereo not drawn),-18.1%
4,Cc1ccc(C(=O)NC(=S)NNS(=O)(=O)c2ccc(C)cc2)cc1,3.32%
5,CCC(=O)N1CC2(c3ccccc3)CN(C(=O)CC)CC(c3ccccc3)(C1)C2=O,5.6%
6,O=C(NCc1ccccc1)/C(=C\c1ccccc1)NC(=O)c1ccco1,-21.7%
7,COc1ccc(C(=O)N2CCC(n3nccc3NC(=O)C3CC3)CC2)cc1F,-26.8%
8,COc1ccc(OCc2nc(N)nc(Nc3ccccc3)n2)cc1,-4.98%
9,NC(N)=N/N=C/c1cn(-c2ccccc2)nc1-c1cccs1.O=[N+]([O-])O,-62.1%
10,N#Cc1ccc(CN2CCN(C(=O)c3ccc(S(=O)(=O)NCc4ccco4)cc3)CC2)cc1,-59.8%
11,N#Cc1ccc(-n2c(-c3ccccc3)nnc2-c2ccccc2)cc1C#N,-15.5%
12,Cc1ccc(OCC(=O)Nc2cnn(CCCC(=O)O)c2)c([N+](=O)[O-])c1,3.59%
13,Cc1ccc(S(=O)(=O)N2c3ccccc3NC(=O)CC2C)cc1 (stereo not drawn),10.5%
14,O=C(O)CCCC(=O)Nc1cccc(-c2nc3ccccc3[nH]2)c1,34.1%
15,COc1ccccc1OCc1cc(C(=O)NCc2ccc(N3CCCC3=O)cc2)no1,13.4%
16,CC(=O)c1ccccc1OCCCCN1CCCCC1.O=C(O)C(=O)O,-59.5%
17,OCCN(CCCn1c(C(F)(F)F)nc2ccccc21)c1nc(CN2CCCCC2)cs1,-19%
18,CCCCNCCCOc1ccc(C)cc1Br.O=C(O)C(=O)O,-35%
19,CC1=NN(C(C#N)c2ccc(F)cc2)C(c2ccccc2)C1 (stereo not drawn),4.44%
20,CC(C)CCC(CCNCc1ccccn1)c1ccc2c(c1)OCO2.Cl (stereo not drawn),-75.5%
21,Cc1ccc(C(=O)CSc2ccccn2)cc1,-7.25%

row,Structure (SMILES),"hERG current change (%, negative = inhibition) at 10uM"
1,CC(=O)n1cc([C@H]2C=C(C(=O)O)O[C@@H](OCCCCO)C2)c2ccccc21,0.0595%
2,O=C(CSc1ccccc1)N1CCN(c2ccccn2)CC1,-24.6%
3,COCc1[nH]nc2c1C(c1c(F)cccc1Cl)C(C#N)=C(N)O2 (stereo not drawn),-3.01%
4,Cc1ccc(C(C(=O)NCc2ccco2)N(C(=O)Cc2cccs2)c2cccnc2)cc1 (stereo not drawn),20.4%
5,CC(C)NC(=O)C1CCN(C2CCN(CC3CC=CCC3)CC2)CC1 (stereo not drawn),-15%
6,O=C(NC1CCN(Cc2ccc(Cl)cc2Cl)CC1)c1ccccc1,-53.9%
7,Cc1ccc(C(=O)NNC(=O)c2ccncc2)cc1S(=O)(=O)N1CCOCC1,0.578%
8,COC(=O)c1ccc(CNC(=O)C2CCC(=O)N(Cc3cccc(F)c3)C2)cc1 (stereo not drawn),-12.7%
9,CCCCN(C(=S)Nc1cccc(SC)c1)C1CCN(C(C)=O)CC1,-28.9%
10,CCOC(=O)N1CCC(NC(=O)Cc2ccccc2)CC1,15.6%
11,COc1ccccc1N1CCN(C(CNS(=O)(=O)c2ccccc2)c2cccnc2)CC1 (stereo not drawn),-7.98%
12,COC(=O)c1ccccc1C(=O)N1CCCC(C(=O)c2ccc(OC)c(OC)c2)C1 (stereo not drawn),4.47%
13,C/C(=N\NC(=O)c1ccn(C)n1)c1ccc(NC(=O)c2cccc(F)c2)cc1,8.11%
14,CC(=O)OCC(=O)[C@@]1(OC(C)=O)[C@@H](C)C[C@H]2[C@@H]3C[C@H](F)C4=CC(=O)C=C[C@]4(C)[C@@]3(F)[C@@H](O)C[C@@]21C,-15.1%
15,O=C(CCNC(=O)c1ccc([N+](=O)[O-])cc1)NC1CCCCCC1,-25.3%
16,CC(C)=CCCC(C)CN(C)CCc1ccccn1 (stereo not drawn),-65.4%
17,Cc1ccc2nc(SCC(=O)NC3CCCC3)nc(=O)n2c1,-25.1%
18,CC(=O)C(=Nc1cccc(Cl)c1)NNc1ccccc1C,8.82%
19,CCOC(=O)CSc1ccc2nnc(-c3cccs3)n2n1,-51.2%
20,O=C(COC(=O)COc1ccc2ccccc2c1)Nc1cc(C(F)(F)F)ccc1N1CCOCC1,7.69%
21,CN1CCN(C(=O)CCN2C(=O)/C(=C/c3ccccc3Cl)SC2=S)CC1,9.65%
